Results with a measured potency or affinity are listed apart. A number with no mark means an inactive call.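 Rule for the calls: active = every replicate test called active, each showing a drop in signal with a fitted potency within twice the top tested dose; inconclusive = tests disagree, or fits are weak, flat midrange or poor; inactive = every test flat, rising or fitted past the limit.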
Test: A549 cell cytotoxicity, dose response, cytotoxicity control, CellTiter-Glo luminescence, dry powder, set 18 (AID 1117290)
Conditions: A549 viability, CellTiter-Glo ATP luminescence, 72 h; series mostly up to 26 µM; activity change, negative = cytotoxicity: at the top concentration

SMILES	activity change, negative = cytotoxicity [%]
COc1ccc(C(=O)Nc2cc(C)ccc2N2CCCCC2)cc1S(=O)(=O)O	-11.4
CC(=O)N1CCN(C(=O)C2(NC(=O)Nc3ccc(C(C)C)cc3)CCCCC2)CC1	-15.8
COc1ccc(C(=O)Nc2cc(F)ccc2N2CCCCC2)cc1S(=O)(=O)O	-18.2
COc1cccc(NC(=O)NC2(C(=O)N3CCN(C(C)=O)CC3)CCCCC2)c1	-9.11
COc1ccc(C(=O)O)cc1S(=O)(=O)N1CCN(c2ccc(C(F)(F)F)cc2N)CC1	-5.61
COc1ccc(C2=NN(c3ccc(C(=O)O)cc3)C(c3ccc(OC)c(OC)c3)C2)cc1 (stereo unspecified)	-11.2
O=S(=O)(Nc1cc(C(F)(F)F)ccc1N1CCCCC1)c1ccccc1	-6.73
O=S(=O)(Nc1cc(C(F)(F)F)ccc1N1CCCCC1)c1ccc(Cl)cc1	-14.8
CC(=O)N1CCN(C(=O)CNC(=O)Nc2ccc(C)cc2)CC1	-10.5
O=S(=O)(Nc1cc(C(F)(F)F)ccc1N1CCCCC1)c1ccc(Br)cc1	-10.4
CC(=O)N1CCN(C(=O)C2(NC(=O)Nc3ccc(F)cc3)CCCCC2)CC1	-14.3
O=S(=O)(Nc1cc(C(F)(F)F)ccc1N1CCCCC1)c1ccc(-c2ccccc2)cc1	-10.4
Cc1ccccc1S(=O)(=O)Nc1cc(C(F)(F)F)ccc1N1CCCCC1	-9.98
CC(=O)N1CCN(C(=O)C(C)(C)NC(=O)Nc2ccc(C)cc2)CC1	-8.05
CC(=O)N1CCN(C(=O)[C@@H]2CCN2C(=O)Nc2ccc(C)cc2)CC1	-11.2
CC(=O)N1CCN(C(=O)C2(NC(=O)NCCc3ccccc3)CCCCC2)CC1	-20.8

Reference: PubChem BioAssay AID1117290 (Broad Institute, 2014)
